# Data from article PMC11062922 (Nature Chemical Biology, 2023).
# Read-outs that look alike come from different tables or passages of the source.
# Assays:
# Parameters in all cases: species or system human, MV4-11 + K-562 + COLO205 + SK-N-BE2 + OVCAR-8
# [1] = system: ATR; details: read-out: apparent Kd, n = 1
# [2] = system: PIK3C3; details: read-out: apparent Kd, n = 1
# [3] = system: DDR1; details: read-out: apparent Kd; compound concentrations: 100 nM and 1000 nM (sheet 'Samples'), CATDS: 4.92942958534755E-2; n = 1
# [4] = system: AKT1; details: read-out: apparent Kd, n = 1
# [5] = system: CSNK1G1; details: read-out: apparent Kd, n = 1
# [6] = system: FRK; details: read-out: apparent Kd, compound concentrations: 100 nM and 1000 nM (sheet 'Samples'), n = 1
# [7] = system: IKBKE; details: read-out: apparent Kd, n = 1
# [8] = system: LYN; details: read-out: apparent Kd, compound concentrations: 100 nM and 1000 nM (sheet 'Samples'), n = 1
# [9] = system: PIM2; details: read-out: apparent Kd, n = 1
# [10] = system: STK11; details: read-out: apparent Kd, n = 1
# [11] = system: SYK; details: read-out: apparent Kd, n = 1
# [12] = system: TP53RK; details: read-out: apparent Kd, n = 1
# [13] = system: MAP2K5; details: read-out: apparent Kd, n = 1
# [14] = system: MAP4K5; details: read-out: apparent Kd, n = 1
# [15] = system: RPS6KA1; details: read-out: apparent Kd, compound concentrations: 100 nM and 1000 nM (sheet 'Samples'), n = 1
# [16] = system: SLK; details: read-out: apparent Kd, n = 1
# [17] = system: TGFBR1; details: read-out: apparent Kd, n = 1
# [18] = system: EPHB3; details: read-out: apparent Kd; compound concentrations:100 nM and 1000 nM (sheet 'Samples'); n = 1
# [19] = system: MAPKAPK2; details: read-out: apparent Kd; compound concentrations:100 nM and 1000 nM (sheet 'Samples'); n = 1
# [20] = system: RIPK2; details: read-out: apparent Kd; compound concentrations: 100 nM and 1000 nM (sheet 'Samples'), CATDS: 5.5547059533083698E-2; n = 1
# [21] = compound concentrations:100 nM and 1000 nM (sheet 'Samples')
compound,measurement,setting,value
CNCc1ccc(-c2cc(-c3nc(-c4ccc(S(=O)(=O)C(C)C)cc4)cnc3N)on2)cc1 [VE-822],potency estimated from few doses,"[1]; compound concentrations: 100 nM and 1000 nM (sheet 'Samples'), CATDS: 0.44999345055434797",7.76 nM
same,potency estimated from few doses,[2]; [21],500 nM
CN(c1ccc(NC(=O)NCCN2CCOCC2)cc1)c1ccnc(Nc2ccc(CS(C)(=O)=O)cc2)n1.Cl [GW830365A],potency estimated from few doses,[3],1360 nM
CCn1c(-c2cccnc2O)nc2cnccc21 [SB-736715],potency estimated from few doses,"[4]; compound concentrations: 100 nM and 1000 nM (sheet 'Samples'), CATDS: 1.3570938887082299E-2",1610 nM
same,potency estimated from few doses,"[1]; compound concentrations: 100 nM and 1000 nM (sheet 'Samples'), CATDS: 1.78741670317108E-2",919 nM
same,potency estimated from few doses,"[5]; compound concentrations: 100 nM and 1000 nM (sheet 'Samples'), CATDS: 1.6371117072737501E-2",1080 nM
same,potency estimated from few doses,[6]; CATDS: 1.6945625051929199E-2,1010 nM
same,potency estimated from few doses,"[7]; compound concentrations: 100 nM and 1000 nM (sheet 'Samples'), CATDS: 1.31503893194051E-2",1730 nM
same,potency estimated from few doses,[8]; CATDS: 1.4378257714361201E-2,1420 nM
same,potency estimated from few doses,"[2]; compound concentrations: 100 nM and 1000 nM (sheet 'Samples'), CATDS: 1.55952310039979E-2",1190 nM
same,potency estimated from few doses,"[9]; compound concentrations: 100 nM and 1000 nM (sheet 'Samples'), CATDS: 1.60081703977401E-2",1130 nM
same,potency estimated from few doses,"[10]; compound concentrations: 100 nM and 1000 nM (sheet 'Samples'), CATDS: 1.3793469415990099E-2",1550 nM
same,potency estimated from few doses,"[11]; compound concentrations: 100 nM and 1000 nM (sheet 'Samples'), CATDS: 1.27185371688364E-2",1880 nM
same,potency estimated from few doses,"[12]; compound concentrations: 100 nM and 1000 nM (sheet 'Samples'), CATDS: 1.2573959142924701E-2",1940 nM
CCn1c(-c2nonc2N)nc2c(C#CC(C)(C)O)nc(O[C@@H](CN)c3ccccc3)cc21.O=C(O)C(F)(F)F [GSK1007102B],potency estimated from few doses,[4]; [21],1120 nM
O=C(O)C(F)(F)F.O=c1[nH]ccc2nc(N[C@@H]3CCNC3)nc(Nc3ccc4c(c3)S(=O)(=O)CC4)c12 [GSK2181306A],potency estimated from few doses,"[5]; compound concentrations: 100 nM and 1000 nM (sheet 'Samples'), CATDS: 8.6672996654843307E-3",1380 nM
same,potency estimated from few doses,"[13]; compound concentrations: 100 nM and 1000 nM (sheet 'Samples'), CATDS: 1.2089918500056101E-2",509 nM
same,potency estimated from few doses,"[14]; compound concentrations: 100 nM and 1000 nM (sheet 'Samples'), CATDS: 1.5726732073661799E-2",283 nM
same,potency estimated from few doses,"[9]; compound concentrations: 100 nM and 1000 nM (sheet 'Samples'), CATDS: 8.9086191917804505E-3",1250 nM
same,potency estimated from few doses,[15]; CATDS: 8.5840482500919892E-3,1440 nM
same,potency estimated from few doses,"[16]; compound concentrations: 100 nM and 1000 nM (sheet 'Samples'), CATDS: 1.8680668627662898E-2",201 nM
same,potency estimated from few doses,"[10]; compound concentrations: 100 nM and 1000 nM (sheet 'Samples'), CATDS: 1.6673452289140401E-2",251 nM
same,potency estimated from few doses,"[11]; compound concentrations: 100 nM and 1000 nM (sheet 'Samples'), CATDS: 8.7741915408421998E-3",1320 nM
CN(C)CC(O)COc1ccc(Nc2nccc(-c3cnn4nc(N5CCOCC5)ccc34)n2)cc1 (stereo not drawn) [GW767488X],potency estimated from few doses,[7]; [21],2010 nM
same,potency estimated from few doses,[2]; [21],581 nM
NC(=O)c1cc(-c2ccccc2)cc2c(C3CCNCC3)c[nH]c12 [GSK301362A],potency estimated from few doses,[9]; [21],1500 nM
O=C(O)C(F)(F)F.O=C(O)C(F)(F)F.O=c1[nH]ccc2nc(N[C@@H]3CCCNC3)nc(Nc3ccc(S(=O)(=O)N4CCOCC4)cc3)c12.O=c1[nH]ccc2nc(N[C@@H]3CCCNC3)nc(Nc3ccc(S(=O)(=O)N4CCOCC4)cc3)c12 [GSK2177277A],potency estimated from few doses,"[5]; compound concentrations: 100 nM and 1000 nM (sheet 'Samples'), CATDS: 7.1909422101758503E-3",882 nM
same,potency estimated from few doses,[8]; CATDS: 7.0851480794777598E-3,942 nM
same,potency estimated from few doses,"[13]; compound concentrations: 100 nM and 1000 nM (sheet 'Samples'), CATDS: 1.4569473169207601E-2",103 nM
same,potency estimated from few doses,"[14]; compound concentrations: 100 nM and 1000 nM (sheet 'Samples'), CATDS: 2.1531310564231101E-2",45.7 nM
same,potency estimated from few doses,[15]; CATDS: 7.3742407001506898E-3,792 nM
same,potency estimated from few doses,"[16]; compound concentrations: 100 nM and 1000 nM (sheet 'Samples'), CATDS: 7.3686549547766099E-3",794 nM
same,potency estimated from few doses,"[17]; compound concentrations: 100 nM and 1000 nM (sheet 'Samples'), CATDS: 6.2904955022957598E-3",1740 nM
COc1cc[nH]c1/C=C1\C(=O)Nc2ccc(F)c(C#CC3(O)CCNCC3)c21.Cl [RO0282986-001],potency estimated from few doses,"[14]; compound concentrations: 100 nM and 1000 nM (sheet 'Samples'), CATDS: 8.9413368005166593E-3",2190 nM
same,potency estimated from few doses,[15]; CATDS: 9.1961356652332602E-3,1900 nM
same,potency estimated from few doses,"[10]; compound concentrations: 100 nM and 1000 nM (sheet 'Samples'), CATDS: 1.0901325293505499E-2",966 nM
c1cnn2ncc(-c3ccnc(Nc4ccc5c(c4)OCCO5)n3)c2c1 [GW806290X],potency estimated from few doses,"[4]; compound concentrations: 100 nM and 1000 nM (sheet 'Samples'), CATDS: 2.02119935433384E-2",1930 nM
CC(C)Oc1ccc2c(-c3ccnc(Nc4ccc(N5CCN(C)CC5)cc4)n3)cnn2n1 [GW696155X],potency estimated from few doses,[7]; [21],343 nM
CNc1cc(-c2ccc3c(N)n[nH]c3c2)nc(N)n1 [GSK2224810A],potency estimated from few doses,[1]; [21],814 nM
same,potency estimated from few doses,[5]; [21],2200 nM
same,potency estimated from few doses,[17]; [21],1160 nM
O=C(O)C(F)(F)F.O=c1[nH]ccc2nc(N[C@@H]3CCNC3)nc(Nc3cc(Cl)cc(Cl)c3)c12 [GSK2188764A],potency estimated from few doses,[13]; [21],207 nM
same,potency estimated from few doses,[9]; [21],2030 nM
same,potency estimated from few doses,[16]; [21],826 nM
O=C1N=C(NCc2cccs2)O/C1=C\c1ccc2ncccc2c1 [RO4624208-000],potency estimated from few doses,"[12]; compound concentrations: 100 nM and 1000 nM (sheet 'Samples'), CATDS: 4.7970425138991198E-2",1610 nM
CS(=O)(=O)CCn1c(=O)c(Oc2ccc(F)cc2F)cc2cnc(NC3CCOCC3)nc21 [RO5027956-000],potency estimated from few doses,[18],2330 nM
same,potency estimated from few doses,[19],15.9 nM
same,potency estimated from few doses,[9]; [21],1660 nM
O=C(Nc1n[nH]c2nc(-c3ccccc3O)ccc12)C1CC1 [SB-711880],potency estimated from few doses,[14]; [21],1760 nM
same,potency estimated from few doses,[11]; [21],1760 nM
CCn1c(-c2nonc2N)nc2cncc(C(=O)N3CC[C@H](N)C3)c21.Cl [SB-772077-B],potency estimated from few doses,[9]; [21],122 nM
Cc1cc(NC(=O)c2cccc(NC(=O)/C=C/CN(C)C)c2)ccc1Nc1nccc(-c2cccnc2)n1 [JNK-IN-7],potency estimated from few doses,[2]; [21],1570 nM
Nc1nccc(-c2ccc3c(N)n[nH]c3c2)n1 [GSK1034945A],potency estimated from few doses,[12]; [21],1540 nM
Cc1occc1-c1nc(N)c(OC[C@@H](N)Cc2c[nH]c3ccccc23)cc1-c1cc2c(C)n[nH]c2cn1 [GSK1660450B],potency estimated from few doses,[5]; [21],1340 nM
same,potency estimated from few doses,[14]; [21],50.5 nM
CC(C)N1CC(=O)N(C)c2cnc(Nc3cccc(S(=O)(=O)CCN4CCOCC4)c3)nc21 [BI00009348],potency estimated from few doses,"[16]; compound concentrations: 100 nM and 1000 nM (sheet 'Samples'), CATDS: 4.9346970439547798E-2",1920 nM
Nc1nc(-c2ccc3c(N)n[nH]c3c2)cc(N2CCCC(NC(=O)c3ccccc3)C2)n1 (stereo not drawn) [GSK2286775B],potency estimated from few doses,[7]; [21],298 nM
same,potency estimated from few doses,[12]; [21],2230 nM
CN[C@H](C#Cc1c(F)ccc2c1/C(=C/c1[nH]ccc1OC)C(=O)N2)CO.Cl [RO0283049-001],potency estimated from few doses,"[10]; compound concentrations: 100 nM and 1000 nM (sheet 'Samples'), CATDS: 2.2375085806392098E-2",1190 nM
CCC(CC)(CC)n1cnc2c(N)ncnc21 [SKF-97620],potency estimated from few doses,"[1]; compound concentrations: 100 nM and 1000 nM (sheet 'Samples'), CATDS: 4.3166992032332097E-2",432 nM
same,potency estimated from few doses,"[2]; compound concentrations: 100 nM and 1000 nM (sheet 'Samples'), CATDS: 3.20593447179814E-2",852 nM
COc1cc[nH]c1/C=C1\C(=O)Nc2ccc(F)c(C#C[C@@H](O)[C@@H](N)[C@@H](C)O)c21 [RO0283120-000],potency estimated from few doses,[10]; [21],1010 nM
Cl.Nc1nc(-c2ccc3c(c2)C(=Cc2cc(Br)c(O)c(Br)c2)C(=O)N3)cs1 [GW407323A],potency estimated from few doses,"[12]; compound concentrations: 100 nM and 1000 nM (sheet 'Samples'), CATDS: 2.8034660612356401E-2",1950 nM
Cl.Cl.Cl.c1ccc(Oc2ccc(Nc3ccnc4cc(-c5ccc(CN6CCNCC6)o5)ccc34)cc2)nc1.c1ccc(Oc2ccc(Nc3ccnc4cc(-c5ccc(CN6CCNCC6)o5)ccc34)cc2)nc1 [GW567142A],potency estimated from few doses,"[4]; compound concentrations: 100 nM and 1000 nM (sheet 'Samples'), CATDS: 1.79490160981602E-2",1660 nM
same,potency estimated from few doses,[6]; CATDS: 2.55518807835587E-2,566 nM
same,potency estimated from few doses,[8]; CATDS: 2.5031582152460801E-2,598 nM
same,potency estimated from few doses,"[13]; compound concentrations: 100 nM and 1000 nM (sheet 'Samples'), CATDS: 5.3465139975610303E-2",111 nM
same,potency estimated from few doses,[20],104 nM
same,potency estimated from few doses,"[11]; compound concentrations: 100 nM and 1000 nM (sheet 'Samples'), CATDS: 1.6781429181419099E-2",2160 nM
